# Screening data from PubChem BioAssay.
# HCV inhibitor: inhibitors of hepatitis C virus infection; Huh7.5.1 HCVcc-Cre infection, luciferase reporter, 44 h; Potency, µM (series often up to 41.8 µM), most hits filed as inhibitors; 3.4% of 340,000 active; AID 651820; active means well fitted inhibition curve with a large enough effect; inconclusive means small, poorly fitted or top-dose-only effect, or another doubt; inactive means no such curve, though single readings can be large or run the other way
#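 Infectious HCV cell culture screen: compound-treated cells (1,000/well, pre-plated 4 h) are infected with HCVcc-Cre at roughly 0.5 moi and grown 44 h. Infection is quantified by luciferase signal after 15 min substrate incubation at room temperature.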
# VACV Venus inh: vaccinia inhibition (Venus reporter); Vaccinia virus Venus reporter expression, fluorescence; Potency, µM (titrated, usually from 36.5 µM), usual class: inhibitors; 0.46% of 330,000 active; calls by dose curve; tested in A549 cells; further: nearly all actives have a fitted effect of over 30% in size
# HCMV antiviral: blocks human cytomegalovirus replication; HFF cells, HCMV-luciferase reporter, 72 h; hits give low values; activity change, negative = inhibition, % at 57.5 µM; 4.5% of 410,000 active; in the data active means activity change below about -60%; inconclusive means no clear call, values can overlap the other calls; inactive means above about -39%
#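 Inhibition of viral replication was scored as loss of reporter luminescence in HFFs infected with HCMV-luciferase (MOI 1 PFU/cell) for 72 h; compounds tested at 2 doses, normalized to buffer and Salinomycin controls.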
# VACV mCherry inh: vaccinia inhibition (mCherry reporter). Potency, µM (top dose mostly 36.5 µM), most hits filed as inhibitors. Vaccinia virus mCherry reporter infection, fluorescence. 0.63% of 310,000 active; calls by dose curve; tested in A549 cells; further: nearly all actives have a fitted effect of over 35% in size
# FMDV inh: blocks foot and mouth disease virus | FMDV antiviral cell-based qHTS | Potency, µM (series often up to 57.9 µM), usual class: inhibitors | 1.2% of 410,000 active | AID 1159524; calls by dose curve; tested in HEK293T cells; further: read-out not given here; nearly all actives have a fitted effect of over 45% in size
# Hits are given with their value; i = inactive; ? = inconclusive; nt = no result given; [ ] = dose if it differs, or a comment. Hits are enriched below; roughly 7.3% of the tested compounds scored in any of these assays.
SMILES,HCV inhibitor,VACV Venus inh,HCMV antiviral,VACV mCherry inh,FMDV inh
Cc1ccc(CSc2nnc(-c3ccc(NS(=O)(=O)c4ccccc4)cc3)o2)cc1,i,i,i,i,i
N#Cc1c(N)nc2c3c(sc(=N)c2c1N)NC(=O)CC3c1ccccc1 (stereo not drawn),i,i,i,i,i
COc1cc(N/N=C(\C)c2ccc(N)cc2)nc(-c2ccccc2)n1,11.2µM,nt,i,nt,i
COc1ccc(NC(=O)c2cc(C3CCCCN3S(=O)(=O)c3cn(C)cn3)on2)c(C)c1 (stereo not drawn),nt,i,i,i,i
CSc1nc2ccsc2c(=O)n1-c1ccccc1,i,i,i,i,i
C[C@@H]1O[C@@H](O[C@H]2C[C@@H](O)[C@]3(CO)[C@@H]4C(CC[C@]3(O)C2)[C@@]2(O)CC[C@H](C3=CC(=O)OC3)[C@@]2(C)C[C@H]4O)[C@H](O)[C@H](O)[C@H]1O (stereo partly drawn),nt,i,nt,i,?
Cc1ccc(S(=O)(=O)N2CCCCC2)cc1C(=O)N(C)CC(=O)Nc1ccc(Cl)c(C(F)(F)F)c1,?,nt,i,nt,?
O=C1CC(c2ccco2)CC2=C1C1c3ccccc3C(=O)N1c1ccccc1N2 (stereo not drawn),?,?,i,nt,i
CCOc1cc(NC(=S)NCCCN2CCOCC2)c(OCC)cc1NC(=O)CC(C)C,i,nt,-93,nt,i
CN(C)CCNC(=O)/C(=C/c1ccc(-c2cccc(Cl)c2)o1)NC(=O)c1ccccc1,11µM,i,i,i,i
O=C1C=C(Nc2ccccc2)c2ccccc2C1=O,8.9µM,7.9µM,-64,?,?
Cc1cc(C)c(C#N)c(SCCS(=O)(=O)c2ccc(C(C)(C)C)cc2)n1,?,4.5µM,?,3.5µM,i
CCC(CO)[n+]1c(C)cc(/C=C2\Sc3ccccc3N2Cc2ccccc2)cc1C (stereo not drawn),?,i,-100.5,i,10µM
CCn1c(SCc2ccccc2)nc2ccccc2c1=O,i,i,?,i,i
CCC(Sc1nnc2c(n1)[nH]c1ccccc12)C(=O)Nc1ccccc1OC (stereo not drawn),nt,i,i,i,i
O=C1NCCOC(=O)[C@H](Cc2ccc(F)cc2)C/C=C\C[C@@H]1CC(=O)N(CCO)Cc1ccccc1,11µM,i,i,i,?
CC(C)C(NS(C)(=O)=O)c1nnc2n1CCN(Cc1ccc3cccnc3c1)CC2 (stereo not drawn),nt,i,nt,i,i
CSCCC(N=C1NS(=O)(=O)c2ccccc21)C(=O)N1CCCC(C(N)=O)C1 (stereo not drawn),i,i,i,i,i
Cc1cc(Cl)ccc1OCC(=O)NC1CCCC1,?,i,-74,i,nt
FC(F)(F)c1ccccc1NC(=S)N1CCc2ccccc2C1,i,nt,i,nt,i
C[C@H](NC(=O)c1cccc([N+](=O)[O-])c1)C(=O)OCC(=O)c1ccccc1Br,i,nt,i,nt,i
Cc1ccc(CNC(=O)c2cc3c(C)nc4ccccc4c3o2)cc1,?,i,-70.0,i,12.6µM
O=C(CSc1ccc(-c2cccnc2)nn1)Nc1ccc(F)cc1,nt,i,i,i,i
Cc1ccc(Nc2c(-c3ccccn3)nc3cc(C)ccn23)cc1,2.8µM,?,i,?,?
CCOC(=O)N1CCc2c(sc3c2c(=O)n(-c2ccccc2C(F)(F)F)c(=O)n3Cc2ccccc2C)C1,nt,i,-101,i,i
SMILES,HCV inhibitor,VACV Venus inh,HCMV antiviral,VACV mCherry inh,FMDV inh
COc1cccc(NC(=O)Cn2c(=O)c3cccn3c3ccc(F)cc32)c1,nt,i,-65,i,i
COc1ccccc1NS(=O)(=O)c1ccc(C)c(C(=O)NC2CCN(Cc3ccccc3)CC2)c1,2.2µM,i,-76,i,?
Cc1cccc(-c2nc(CN3CCCC(C(=O)NC4CCCC4)C3)c(C)o2)c1 (stereo not drawn),?,nt,i,nt,i
CC(=O)Nc1ccc(C2=CC(=O)C[C@H](c3ccc4c(c3)OCO4)C2)cc1,i[8.37 µM],i,i,?,i
Cc1cccc(NC(=O)COC(=O)CN2C(=O)c3ccccc3C2=O)c1C,nt,i,i,i,i
Cc1ccc(S(=O)(=O)Nc2ccc3c(c2)C(=O)N([C@H](C)CO)C[C@H](C)[C@@H](CN(C)Cc2ccc(-c4ccccc4)cc2)O3)cc1,?,10µM,nt,?,?
Cc1ccc(C)c(NC(=O)Cn2c(=O)n(Cc3ccc4c(c3)OCO4)c(=O)c3oc4ccccc4c32)c1,nt,i,i,i,i
CCCN(CC(=O)Nc1ccccc1OC)C(=O)C1=COCCO1,i,nt,i,nt,i
COc1ccccc1N1CCN(C(=O)c2cc3c(C)nc4ccccc4c3o2)CC1,6.3µM,?,-61,?,?
CCOC(=O)N1CCN(C(=O)c2ccc3c(c2)N(Cc2cccc(Cl)c2)C(=O)c2ccccc2S3=O)CC1 (stereo not drawn),17.8µM,i[7.34 µM],?,i[7.34 µM],?
Cc1nc(C(F)(F)F)ccc1C(=O)N1CCC1(C)C(=O)Nc1ccc2c(c1)OCO2 (stereo not drawn),nt,i,i,i,i
Cc1ccc(C(=O)N/N=C\c2ccc[nH]2)cc1[N+](=O)[O-],4.5µM,i,i,i,i
Cc1cc(Cl)ccc1NC(=O)CN1C(=O)C(=O)N(C2CCCC2)C1=O,i,nt,i,nt,i
O=C(Cn1cc(S(=O)(=O)Cc2cccc(Cl)c2)c2ccccc21)Nc1ccccc1C(F)(F)F,nt,i,?,i,i
O=S(=O)(c1ccccc1)N1CCN(c2cc(-c3ccccc3)nc3ncnn23)CC1,?,nt,-91,nt,?
COc1ccc(CNC(=O)C2CCN(c3nnc(-n4c(C)ccc4C)s3)CC2)c(OC)c1,nt,i,i,i,i
C1CCC2(CC1)C1=C(CCCC1)Nc1nnnn12,i,nt,-93,nt,i
COc1cccc(NC(=O)CSC2=Nc3ccccc3C3=NC(CCC(=O)NCCc4ccccc4)C(=O)N23)c1 (stereo not drawn),nt,?,-68,?,?
CCOc1cc(CNCCCN2CCOCC2)cc(Cl)c1OCC(=O)NC(C)(C)C,11µM,i,i,i,i
COc1ccccc1CNC(=O)c1cnc2sccn2c1=O,10µM,i,i,i,i
O=C(Cc1cccs1)NCCSc1c(-c2ccc(Cl)cc2)[nH]c2ccccc12,12.6µM,12.6µM,?,11.2µM,22.4µM
CCC(C)CN1C(=O)CSCC1(C)C(=O)NC(C)C (stereo not drawn),nt,i,i,i,i
COc1ccc(NC(=S)N(CCN(C)C)C(C)c2ccco2)cc1 (stereo not drawn),i,i,-62,i,i
Cc1ccc[n+](CC(=O)c2cc3ccccc3oc2=O)c1,i,i,i,i,nt
Cc1[nH]n2c(=O)cc(-c3ccc(Cl)cc3)nc2c1-c1ccccc1,nt,?,-107,8.9µM,?
CSc1ccc(C(=O)N2CCc3c(cnc(C)c3CNC(=O)c3cncs3)C2)cc1,nt,i,nt,i,i
CCN(CC)C(=O)C1=C(C)N(CCCOC)C(=O)C(CC(=O)NCCN2CCOCC2)C1 (stereo not drawn),nt,i,i,i,i
Cc1ccc(CNc2ncnc3sc(C(=O)N4CCC(N5CCCC(O)C5)CC4)c(C)c23)o1 (stereo not drawn),nt,i,nt,i,i
